# The whole screen tested about 1,500 compounds, of which about 460 (31%) were called active. Not shown: some 1% with an inconclusive outcome. Not all results are given here. Results with a measured potency or affinity are listed apart. A number with no mark means an inactive call.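 The calls were made as follows: active = curve reaches 40% activation over neutral controls at an AC40 no higher than the top valid tested concentration; inconclusive = no clear call, values can overlap the other calls; inactive = signal moving opposite to the expected increase, and the rest.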
# Experiment: activators of glucose-dependent insulin secretion, dose response, cell-based, INS-1E, Gaussia luciferase, luminescence, cherry-pick, set 2 (AID 977607);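 also: 0% = median of the plate neutral control wells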
# Conditions: INS-1E GLuc insulin secretion reporter, 2-3 h, active compounds read high
# [1] = at 35 µM, 100% = signal doubled over neutral wells unless noted
compound,measurement,setting,value
Cc1ccnc(NS(=O)(=O)c2ccc(NC(=O)CCc3ccccc3)cc2)n1,max activation,[1],"33.7% [at 1.2 µM, 100% = signal doubled over neutral wells]"
Cc1ccc2c(=O)cc(C(=O)NC3CCS(=O)(=O)C3)oc2c1C (centres undefined),max activation,[1],"-12.4% [at 0.046 µM, 100% = signal doubled over neutral wells]"
CCC(=O)Nc1ccc(C(=O)N/N=C/c2cccnc2)cc1,max activation,[1],"-26.1% [at 3.8 µM, 100% = signal doubled over neutral wells]"
COc1ccc2oc(C(=O)Nc3nnc(C)s3)c(C)c2c1,max activation,[1],"-20% [at 0.015 µM, 100% = signal doubled over neutral wells]"
CCc1nc(N)nc(N)c1-c1ccc(Cl)c(N=[N+]=[N-])c1,max activation,"at 0.046 µM, 100% = signal doubled over neutral wells",-14.5%
same,max activation,"at 1.2 µM, 100% = signal doubled over neutral wells",-22.8%
Cc1ccc(-c2csc(NC(=O)CCCc3cccs3)n2)cc1,max activation,[1],"22% [at 0.42 µM, 100% = signal doubled over neutral wells]"
CCCc1nc2n[nH]c(N)c2c2c1COC(C)(C)C2,max activation,[1],19.9%
COc1ccc(CN(C)C(=O)COc2cccc(-n3cnnn3)c2)cc1OC,max activation,[1],25.6%
COc1ccc(-c2cc(C(=O)N3CCCCCC3)no2)cc1OC,max activation,[1],"-22% [at 3.8 µM, 100% = signal doubled over neutral wells]"
COc1ccccc1CNS(=O)(=O)c1cc(-c2cc(C)no2)ccc1C(C)C,max activation,[1],-29.2%
COCCNC(=O)c1ccc(N(C)S(=O)(=O)c2ccc(OC)c(OC)c2)cc1,max activation,[1],"19.5% [at 0.005 µM, 100% = signal doubled over neutral wells]"
O=C(N/N=C/c1cc(Cl)ccc1O)c1ccc(Br)cc1,max activation,[1],"-24.4% [at 3.8 µM, 100% = signal doubled over neutral wells]"
C=CCc1cccc(/C=N/NC(=O)CCC(=O)Nc2ccc(C)cc2)c1O,max activation,[1],-34.3%
Cc1nc2ccccc2c(=O)n1/N=C/c1ccc(N(C)C)cc1,max activation,[1],"-10.6% [at 1.2 µM, 100% = signal doubled over neutral wells]"
CCc1nc2c(OCCC3CCCCC3)cccn2c1N(C)C(=O)c1ccco1,max activation,[1],-35%
Cc1ccccc1CN(C)Cc1cc(=O)oc2c(C)c(C)ccc12,max activation,[1],-33.3%
O=C(c1ccccc1)N(C(=O)c1ccccc1)N1CCCC1,max activation,[1],"28.2% [at 0.046 µM, 100% = signal doubled over neutral wells]"
O=C(O)CCN1c2ccccc2Sc2ccccc21,max activation,[1],"-23% [at 3.8 µM, 100% = signal doubled over neutral wells]"
O=C(CCc1ccccc1)NNC(=O)COc1ccccc1Cl,max activation,[1],"22.3% [at 0.42 µM, 100% = signal doubled over neutral wells]"
COc1ccc(/C=N/Nc2ncnc3c2[nH]c2ccccc23)c(OC)c1OC,max activation,[1],"-28.4% [at 0.005 µM, 100% = signal doubled over neutral wells]"
c1ccc2c(N3CCCCC3)nc(N3CCCC3)nc2c1,max activation,[1],34.7%
O=S(=O)(N1CCOCC1)n1c(Cc2ccccc2)nc2ccccc21,max activation,[1],"-18.5% [at 0.046 µM, 100% = signal doubled over neutral wells]"
CCOC(=O)C1CCCN(C(=O)c2cccnc2Oc2ccccc2)CC1 (centres undefined),max activation,[1],"48.6% [at 1.2 µM, 100% = signal doubled over neutral wells]"
COc1ccc(CCNCc2cc3ccc(C)cc3[nH]c2=O)cc1OC,max activation,[1],"20.9% [at 11 µM, 100% = signal doubled over neutral wells]"
COC(=O)[C@]1(Cc2ccccc2)N[C@H](CN(C)C(=O)Nc2ccc(C)cc2)[C@@H]2C(=O)N(C)C(=O)[C@@H]21,max activation,[1],"-13.8% [at 11 µM, 100% = signal doubled over neutral wells]"
O=C(NCc1ccc(Cl)cc1)c1cc(=O)[nH]c2ccc(S(=O)(=O)N3CCOCC3)cc12,max activation,[1],"27.5% [at 0.005 µM, 100% = signal doubled over neutral wells]"
O=C(Nc1ccc(S(=O)(=O)N2CCOCC2)cc1)c1ccc(=O)[nH]c1,max activation,[1],"-14.6% [at 0.046 µM, 100% = signal doubled over neutral wells]"
CCN(Cc1ccccc1)S(=O)(=O)c1ccccc1Br,max activation,[1],-30.7%
CC/C(O)=C1\C(=O)CC(C)(C)CC1=Nc1ccccc1C,max activation,[1],"-12.4% [at 0.046 µM, 100% = signal doubled over neutral wells]"
CCCC(=O)Nc1ccc(N2CCN(S(C)(=O)=O)CC2)cc1,max activation,[1],"-16% [at 11 µM, 100% = signal doubled over neutral wells]"
CCc1onc(C)c1C(=O)Nc1ccc(N2CCOCC2)cc1,max activation,[1],"-20.7% [at 11 µM, 100% = signal doubled over neutral wells]"
CCn1c(C)nc2cc(S(=O)(=O)C(F)(F)F)ccc21,max activation,[1],"-18% [at 0.135 µM, 100% = signal doubled over neutral wells]"
COC(=O)c1scc(C)c1NC(=O)CC1NCCNC1=O (centres undefined),max activation,[1],"-9.21% [at 0.0016 µM, 100% = signal doubled over neutral wells]"
O=C(c1ccc2c(c1)OCO2)N1CCN(S(=O)(=O)c2ccccc2)CC1,max activation,[1],"-16.9% [at 0.42 µM, 100% = signal doubled over neutral wells]"
O=C(O)c1ccc(S(=O)(=O)NCc2ccc3c(c2)OCO3)cc1,max activation,[1],"-14.4% [at 0.42 µM, 100% = signal doubled over neutral wells]"
COc1ccc(S(=O)(=O)N(C)c2ccc(C(=O)NCC3CCCO3)cc2)cc1OC (centres undefined),max activation,[1],"-7.27% [at 1.2 µM, 100% = signal doubled over neutral wells]"
CC(=O)c1cccc(Nc2ncnc3ccc(Br)cc23)c1,max activation,[1],"-20.3% [at 0.0016 µM, 100% = signal doubled over neutral wells]"
COC(=O)COc1ccc(C)cc1-n1nc2ccccc2n1,max activation,[1],22.5%
COc1cccc(-c2nnn(CC(=O)O)n2)c1,max activation,[1],-16%
CCOc1cc(C(=O)N(C)CC(=O)Nc2cccc3ccccc23)ccc1OC,max activation,[1],"18.1% [at 11 µM, 100% = signal doubled over neutral wells]"
CN(C)S(=O)(=O)c1cccc(-c2csc(N/N=C/c3ccco3)n2)c1,max activation,[1],"-17.2% [at 3.8 µM, 100% = signal doubled over neutral wells]"
CCc1cccc(NC(=O)C2CCCN2S(=O)(=O)c2ccc3c(c2)n(C)c(=O)c(=O)n3C)c1 (centres undefined),max activation,[1],-17.8%
CCOc1cc(OCC)cc(C(=O)Nc2cccnc2)c1,max activation,[1],"14.6% [at 1.2 µM, 100% = signal doubled over neutral wells]"
C=C1[C@@H](O)[C@H](CC(C)C)N(Cc2ccccc2Br)S1(=O)=O,max activation,[1],-22.8%
COc1ccc(-n2c(-c3ccc(Cl)cc3)c[nH]c2=S)cc1,max activation,[1],14.5%
CCCOc1ccc(/C=N/NC(=O)C(=O)Nc2ccccn2)cc1,max activation,[1],19.6%
CC(C)CCC(O)(CCC(C)C)C(=O)NN1CCCCC1,max activation,[1],"26.3% [at 0.015 µM, 100% = signal doubled over neutral wells]"
O=c1cc(Cl)[nH]c(=O)n1Cc1ccccc1,max activation,[1],"-18% [at 0.135 µM, 100% = signal doubled over neutral wells]"
Cc1cc(C(=O)Nc2cccc(O)c2)c(C)o1,max activation,[1],"50.1% [at 0.135 µM, 100% = signal doubled over neutral wells]"
Cc1ccc(NC(=O)c2ccccc2-c2ccccc2C(=O)O)cc1C,max activation,[1],"-15.4% [at 0.046 µM, 100% = signal doubled over neutral wells]"
CCCn1nc(C(=O)NC2CCCC2)c2ccccc2c1=O,max activation,[1],"14.9% [at 0.135 µM, 100% = signal doubled over neutral wells]"
CCCn1nc(C(=O)NC2CC2)c2ccccc2c1=O,max activation,[1],"-11.7% [at 0.135 µM, 100% = signal doubled over neutral wells]"
CCNc1nc(C)nc2c1oc1ccccc12,max activation,[1],"20.6% [at 11 µM, 100% = signal doubled over neutral wells]"
CC(C)Oc1cccc(C(=O)C2CCCN(C(=O)CCc3cnn(C)c3)C2)c1 (centres undefined),max activation,[1],"-16.9% [at 0.0016 µM, 100% = signal doubled over neutral wells]"
CCCCCCc1cc2cc(C(=O)Nc3cccc(OC)c3)c(=O)oc2cc1O,max activation,[1],"-54.3% [at 1.2 µM, 100% = signal doubled over neutral wells]"
Cc1ccnc(NC(=O)Nc2ccc(Br)cc2Cl)c1,max activation,[1],"-16.6% [at 0.0016 µM, 100% = signal doubled over neutral wells]"
COCCn1c(=O)[nH]c2cc(C(=O)Nc3cc(OC)c(OC)c(OC)c3)ccc2c1=O,max activation,[1],"-21.3% [at 11 µM, 100% = signal doubled over neutral wells]"
COc1ccc(Cl)cc1C(=O)Nc1cccc(-c2ccc3nncn3n2)c1,max activation,[1],"-16.9% [at 0.015 µM, 100% = signal doubled over neutral wells]"

# Reference: PubChem BioAssay AID977607 (Broad Institute, 2014)
